From PubChem BioAssay
Shown are actives, neighbours in structure and some others; about 2.6% of the full set was active somewhere.
PABP polyA inh: PABP-poly(A) binding inhibition; AID 2014; PABP-poly(A) RNA binding, fluorescence polarization; 290,000 compounds, 1% hits; calls only at 35 µM;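 note: calls also rest on retests at 20 µM and on dose response follow-up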
Target sequence (P11940 whole entry, looked up): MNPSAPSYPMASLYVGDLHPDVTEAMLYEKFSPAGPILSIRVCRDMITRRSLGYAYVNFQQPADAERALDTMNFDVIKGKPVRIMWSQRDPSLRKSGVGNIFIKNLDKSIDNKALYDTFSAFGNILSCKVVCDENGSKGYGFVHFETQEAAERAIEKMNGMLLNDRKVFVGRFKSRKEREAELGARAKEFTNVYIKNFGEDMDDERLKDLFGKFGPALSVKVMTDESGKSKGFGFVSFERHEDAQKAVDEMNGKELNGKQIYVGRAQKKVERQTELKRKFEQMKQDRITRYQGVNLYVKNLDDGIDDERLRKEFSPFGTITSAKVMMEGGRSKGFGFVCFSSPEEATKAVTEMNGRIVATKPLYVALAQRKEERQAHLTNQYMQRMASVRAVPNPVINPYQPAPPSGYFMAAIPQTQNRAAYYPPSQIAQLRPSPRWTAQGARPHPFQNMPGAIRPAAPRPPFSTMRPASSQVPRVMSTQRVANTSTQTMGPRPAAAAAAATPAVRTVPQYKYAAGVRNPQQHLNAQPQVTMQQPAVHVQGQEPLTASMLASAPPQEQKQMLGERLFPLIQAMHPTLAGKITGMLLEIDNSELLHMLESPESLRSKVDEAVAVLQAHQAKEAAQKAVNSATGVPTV
A3A deaminase: human APOBEC3A DNA deaminase inhibition; recombinant A3A, FAM/TAMRA ssDNA deamination fluorescence; inhibition, % at 20 µM; AID 493011; 330,000 compounds, 0.41% hits;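 active = at least 40% inhibition at 20 µM here, with at most 30% in a related deaminase screen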
APOBEC3G inh: APOBEC3G (human) deaminase inhibition; recombinant A3G, ssDNA deamination FAM/TAMRA fluorescence; 330,000 compounds, 0.28% hits; Q9HC16; inhibition, % at 20 µM;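 active = inhibition of at least 40% at 20 µM, with no more than 30% in the related APOBEC3A deaminase screen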
MLLE-PAM2 inh: blocks PAM2 peptide binding to the PABP1 MLLE domain. GST-MLLE / FITC-PAM2 fluorescence polarization. inhibition, % at 20 µM. 360,000 compounds, 0.36% hits. AID 588489; in the data active = inhibition above about 35%, passing the limit was not always enough
eIF4H FP inh: inhibitors of RNA binding by human eIF4H; Q15056; eIF4H fluorescence polarization binding assay; inhibition, % at 35 µM; 290,000 compounds, 0.94% hits;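 note: calls also rest on retests at 20 µM and on dose response follow-up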
PHOSPHO1 block: blocks human PHOSPHO1 phosphatase activity; Q8TCT1; AID 1565; inhibition, % at 13.3 µM; 290,000 compounds, 1.1% hits; recombinant PHOSPHO1, absorbance phosphatase assay; in the data active = inhibition above about 60%
Each line names hits and unclear results; the compound was inactive in the other large screens. Unless noted, the rule behind the calls is not given here.

COC(=O)c1sc(=S)n(-c2ccccc2OC)c1N	none
COc1cccc(C(C(=O)NCC2CCCO2)N(C(=O)Cn2nnc3ccccc32)c2ccc(NC(C)=O)cc2)c1 (stereo unspecified)	none
O=C(COC(=O)c1cncc(Br)c1)NCc1ccccc1Cl	PABP polyA inh active
Cc1ccc(NC(=S)NNC(=O)Cn2nc(C(F)F)cc2C(F)F)cc1	none
COc1ccc(N2C(=O)c3ccccc3C2O)cc1 (stereo unspecified)	none
CCOC(=O)C1=CN(Cc2ccco2)S(=O)(=O)NC1c1cccc(OC)c1 (stereo unspecified)	none (no result: PABP polyA inh, eIF4H FP inh, PHOSPHO1 block)
COC(=O)c1cc(S(=O)(=O)NCc2ccc3c(c2)OCO3)cn1C	PHOSPHO1 block 64.0 (no result: PABP polyA inh, eIF4H FP inh)
Cc1nc(-n2[nH]c3c(c2=O)CCCC3)[nH]c(=O)c1Cc1ccccc1	PABP polyA inh active, eIF4H FP inh inconclusive
CCc1c(C)sc(NC(=O)CC#N)c1C#N	PABP polyA inh active, eIF4H FP inh 74
O=C(CCc1n[nH]c(=O)[nH]c1=O)N/N=C/c1ccco1	PABP polyA inh active, eIF4H FP inh 77
Cc1ccsc1/C=C/c1ccc2cccc(O)c2n1	PHOSPHO1 block 86
ONc1cccnc1-n1nc(C(F)(F)F)cc1C(F)(F)F	eIF4H FP inh 64 (no result: MLLE-PAM2 inh)
CCCCCC1=C(C(=O)OC)C(C(=O)OCC)N(S(=O)(=O)C(F)(F)F)c2ccccc21 (stereo unspecified)	none (no result: PABP polyA inh, eIF4H FP inh, PHOSPHO1 block)
COc1ccc(-c2noc(CN(C)C(=O)c3ccoc3C)n2)cc1	none
Brc1ccc(-c2nn3c(-c4ccco4)nnc3s2)o1	PABP polyA inh active, eIF4H FP inh 66.2, PHOSPHO1 block 99.4
O=C(CCc1nnc2ccc(NCc3ccco3)nn12)Nc1ccccn1	eIF4H FP inh 88
CCOc1ccccc1C1C(C#N)=C(N)SC(N)=C1C#N	PABP polyA inh inconclusive, eIF4H FP inh inconclusive, PHOSPHO1 block 70
CC(=O)Nc1ccc(Nc2nc(-c3cc4ccccc4oc3=O)cs2)cc1	none
O=C(COc1ccc(/C=N/NC(=O)c2ccccc2Br)cc1)Nc1ccccc1	none (no result: PHOSPHO1 block)
CCN(CC)S(=O)(=O)c1cccc(-c2n[nH]c(=S)n2/N=C/c2ccc(Br)cc2)c1	PHOSPHO1 block 70
CC(C)c1cc(CN2C(C)COCC2C)cc(C(C)C)c1O (stereo unspecified)	none (no result: PABP polyA inh, A3A deaminase, APOBEC3G inh, eIF4H FP inh, PHOSPHO1 block)
CC(=O)OCCn1c2nc(=O)[nH]c(=O)c-2nc2cc(C)c(C)cc21	PABP polyA inh inconclusive, eIF4H FP inh inconclusive
Cc1ccc(C(=O)Nc2sc3c(c2C(=O)O)CCCCC3)o1	none
C[C@H](CO)N1C[C@H](C)[C@@H](CN(C)Cc2cccnc2)Oc2ncc(-c3cccc(C#N)c3)cc2C1=O	none (no result: PABP polyA inh, A3A deaminase, APOBEC3G inh, eIF4H FP inh, PHOSPHO1 block)
COc1cc(-c2nnc(SCC(=O)c3ccc(C)cc3)o2)cc(OC)c1OC	none
COCCOC(=O)C1=C(C)NC(=O)NC1c1ccco1 (stereo unspecified)	PABP polyA inh active, eIF4H FP inh 58.1
Cc1ccn2c(NC3CCCC3)c(-c3cccs3)nc2c1	PABP polyA inh active, eIF4H FP inh 52.7
CCN(CC1CCCO1)C(=O)CCc1nnc(CCc2ccccc2)o1 (stereo unspecified)	none (no result: PABP polyA inh, A3A deaminase, APOBEC3G inh, eIF4H FP inh, PHOSPHO1 block)
CC(C)CCNC(=O)[C@@H](Cc1ccccc1)NC(=O)CC[C@H]1O[C@@H](n2ccc(=O)[nH]c2=O)[C@H](O)[C@@H]1O	none (no result: PABP polyA inh, A3A deaminase, APOBEC3G inh, eIF4H FP inh, PHOSPHO1 block)
CC1CCCN(C(=O)c2ccc3c(=O)n4nc(Nc5ccccc5)sc4nc3c2)C1 (stereo unspecified)	none (no result: PABP polyA inh, A3A deaminase, APOBEC3G inh, eIF4H FP inh, PHOSPHO1 block)
O=C(CCN1CCN(c2ccccc2)CC1)NNC(=O)c1ccccc1	none (no result: PABP polyA inh, A3A deaminase, APOBEC3G inh, eIF4H FP inh, PHOSPHO1 block)
CC(C)(C)C(=O)Nc1ccccc1N1CCN(C(=O)c2ccc(Cl)cc2)CC1	PABP polyA inh active, eIF4H FP inh 86
O=C(c1ccc2[nH]ccc2c1)N1CCCC(Nc2ccccc2)C1 (stereo unspecified)	none
Cc1cc(/C=N/O)c(C)n1-c1ccccc1	none
CC1CCN(c2ccccc2NC(=S)NC(=O)C(C)(C)C)CC1	MLLE-PAM2 inh 39
Cc1ccc(C)c(NC(=O)CN(C)C(=O)CSC(C)C(=O)Nc2cc(C)on2)c1 (stereo unspecified)	none
COc1ccc2nc(NC(=O)CSc3nccc(C)n3)sc2c1	none
O=C(Nc1nnc(SCC(=O)N2CCOCC2)s1)c1ccccc1Cl	PHOSPHO1 block 65.6
Cc1[nH]c(=S)c(C#N)c(-c2ccco2)c1C(=O)N(C)C	PABP polyA inh active, PHOSPHO1 block 60.9
CCc1nn(C)c(-c2n[nH]c(=S)n2N)c1Cl	PHOSPHO1 block 62
COc1ccc(Nc2nc3[nH]c(=O)cc(O)c3s2)cc1	eIF4H FP inh 56
O=C(CNc1cccc([N+](=O)[O-])c1)N/N=C/c1ccc([N+](=O)[O-])o1	none
COCCN(Cc1ccccc1)C(=O)c1cccc(S(=O)(=O)N(C)c2c(C)n(C)n(-c3ccccc3)c2=O)c1	none (no result: PABP polyA inh, eIF4H FP inh, PHOSPHO1 block)
COc1ccc(NC(=O)C2Cc3c(-c4ccccc4Oc4ccccc4)ccnc3O2)cc1OC (stereo unspecified)	none (no result: PABP polyA inh, A3A deaminase, APOBEC3G inh, eIF4H FP inh, PHOSPHO1 block)
COC(=O)c1ccc(N)cc1O	none
CCOCCCNC(=O)c1ccc(CN2CCc3ccccc3C2)cc1	none (no result: PABP polyA inh, A3A deaminase, APOBEC3G inh, eIF4H FP inh, PHOSPHO1 block)
O=C(N/N=C/c1cc(Br)c(Br)o1)C(O)c1ccccc1 (stereo unspecified)	eIF4H FP inh 63
Cc1ccccc1OCC(=O)N/N=C/c1ccc([N+](=O)[O-])o1	none
CCc1nc2oc3cc(OC)ccc3c(=O)c2c(=O)n1Cc1ccco1	PABP polyA inh active, eIF4H FP inh 52
c1coc(Cn2c(SCc3nc4ccccc4[nH]3)nnc2-c2cnccn2)c1	PHOSPHO1 block 90
O=C(/C=C/c1ccc(OCCCF)cc1)Nc1ccnc(-c2cccnc2)n1	PABP polyA inh active, eIF4H FP inh 101.5
CC(=O)C(=Cc1cc(C)n(-c2ccccc2)c1C)C(C)=O	PABP polyA inh active, eIF4H FP inh 54
O=C(NNC(=O)c1ccc(O)c(Cl)c1)c1cccc(S(=O)(=O)N2CCOCC2)c1	none (no result: PABP polyA inh, eIF4H FP inh, PHOSPHO1 block)
CCOC(=O)C1=C(O)/C(=C/c2ccc(CNC(=O)C(=O)Nc3ccc(C)cc3)o2)N=C1C	eIF4H FP inh 103
COc1ccccc1OCC(=O)NCCNC(=O)COc1ccccc1OC	MLLE-PAM2 inh 40
CCC(C)n1c(-c2cccc(S(=O)(=O)N(CC)CC)c2)n[nH]c1=S (stereo unspecified)	none
COc1ccc(C)cc1NC(=O)CSc1nnc(COc2ccc(Cl)cc2)n1Cc1ccco1	none
CC(C)c1ccc(C(=O)NNC(=O)C2C3CCC(C3)C2C(=O)O)cc1 (stereo unspecified)	none (no result: MLLE-PAM2 inh)
COc1ccc(S(=O)(=O)N2CCCOC2CNC(=O)C(=O)NCCCn2ccnc2)cc1 (stereo unspecified)	PHOSPHO1 block 61
COc1ccc(C(=O)/C=C/Sc2nc3ccccc3o2)cc1	none
OCC1CCCN(C(=S)Nc2ccc(Nc3ccccc3)cc2)C1 (stereo unspecified)	PABP polyA inh active, eIF4H FP inh inconclusive
CC[n+]1c(/C=C/Nc2ccccc2)sc2ccccc21	PABP polyA inh active, PHOSPHO1 block 98
